# Results reported in PubChem BioAssay AID686978 (National Center for Advancing Translational Sciences (NCATS), 2013).
# In all, about 420,000 compounds went through this assay and about 64,000 (15%) were called active. Not shown: some 27% with an inconclusive outcome. Not all results are given here. Values without a mark were called inactive. Calls come from the whole dose curve; as a rule, active = well fitted inhibition curve with a large enough effect; inconclusive = small, poorly fitted or top-dose-only effect; inactive = flat fitted curve, though single readings scatter.
# Experiment: qHTS for Inhibitors of human tyrosyl-DNA phosphodiesterase 1 (TDP1): qHTS in cells in absence of CPT; note: nearly all actives have a fitted effect of over 55% in size
# Conditions: DT40 Tdp1-/- hTDP1 cells, no CPT, ATP luminescence, 48 h; activity change, negative = growth inhibition: at 46.2 µM (top of the series)
# Outline: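 Camptothecin absent (DMSO only). Human TDP1-complemented DT40 knockout cells, 400 cells/well, 37 °C for minimum 48 hr; ATP measured via CellTiter-Glo, 30 min dark incubation, luminescence.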
# % is set by controls: 0 for no effect and ±100 for the full control effect; potency is the fitted concentration of half-maximal effect.
Compound,"activity change, negative = growth inhibition [%]",Potency
Cc1ccccc1Cn1nc(C)c(NC(=O)C(F)(F)F)c1C,9,–
O=C(CSc1nnc(-c2ccncc2)n1-c1ccc(Cl)cc1)Nc1ccc(C(=O)O)cc1,-9.17,–
COc1cc2c(cc1OC)C(=O)NCC(C)(C)O2,-7.76,–
CC(=O)c1cccc(Nc2ccc3cc(S(=O)(=O)N4CCC(C)CC4)ccc3n2)c1,–,16.4 µM (active)
Cc1nc2ccccc2n1C(=O)N1CCOCC1,-2.07,–
CCn1c(O)c(N=NC2=NC(=O)CS2)c2cc(C)ccc21,-23.4,–
CC1CCc2c(sc3c2C2=NS(=O)(=O)CCN2C=N3)C1 (stereo not given),-10.8,–
COc1cc(C2C3C(=O)N(c4ccccc4)C(=O)C3ON2c2ccccc2)ccc1O (stereo not given),-5.92,–
COc1ccc(Cn2c(=O)[nH]c3cc(C(=O)N4CCN(C(=O)c5ccco5)CC4)ccc3c2=O)cc1,–,11.2 µM (active)
CCOc1ccc(NC(=O)C(CC(C)C)N2Cc3ccccc3C2=O)cc1 (stereo not given),-20.1,–
CC1C(C)N(C(=O)CCl)c2ccccc2N1C(=O)CCl (stereo not given),–,0.58 µM (active)
Cc1cc(C)cc(OCC(=O)O/N=C(\N)Cc2ccc([N+](=O)[O-])cc2)c1,0.454,–
Cc1cccc(CN2CCN(C3CN(Cc4cn(Cc5cc(C)cc(C)c5)nn4)S(=O)(=O)C3)CC2)c1 (stereo not given),–,16.4 µM (active)
Nc1nonc1-n1nnc(C(=O)N/N=C/c2c[nH]c3ccccc23)c1-c1ccccc1,-12.4,–
Cc1ccc(-c2csc(NC(=O)Cc3cccs3)n2)cc1C,-1.64,–
CCc1nn(CC(=O)Nc2cccc(C)c2C)c(=O)c2cc3sccc3n12,-9.08,–
O=C1OC[C@@H]2CCCN2C(=O)[C@H](CC(=O)N(CCO)Cc2ccccc2)C/C=C\CC[C@@H]1Cc1ccc(F)cc1,–,18.4 µM (active)
COc1cc(C(=O)Nc2cc(C(F)(F)F)ccc2-n2cncn2)cc(OC)c1OC,-28.2,–
O=C(ON=C1CCN(S(=O)(=O)c2ccccc2)CC1)c1ccc(Cl)cc1,1.58,–
Cc1ccnc(NC(=O)CNC(=O)c2ccccc2)c1,5.46,–
CC(Oc1ccc(F)cc1)C(=O)Nc1cc(S(=O)(=O)N2CCOCC2)ccc1N1CCN(C)CC1 (stereo not given),-1.55,–
CC(=O)Nc1ccc(NC(=O)CN2C(=O)COc3ccc(S(=O)(=O)N4CCCCC4)cc32)cc1,8.59,–
COc1ccc(CNC(=O)c2cc(=O)c3c(C)cc(C)cc3o2)cc1,-23.3,–
Cc1nc(C)c(C(=O)N(c2ccc(C)c(C)c2)C(C(=O)NCc2ccco2)c2ccccc2)s1 (stereo not given),-13,–
CC(OC(=O)CN1C(=O)COc2ccccc21)C(=O)NCc1ccc(F)cc1 (stereo not given),-11.9,–
COc1cc(CCC(=O)N2CCN(c3ccccc3Cl)CC2)cc(OC)c1OC,–,11.6 µM (active)
CC/C(=C(/c1ccccc1)c1ccc(OCC[N+](C)(C)C)cc1)c1ccccc1,–,23.1 µM (active)

Compound,"activity change, negative = growth inhibition [%]",Potency
O=C(CSc1nnc2ccc(-c3ccncc3)nn12)N1CCCCC1,13.2,–
CSC1=NC2(C)CCCCC2C12C=CC(=O)C=C2 (stereo not given),13.8,–
Cc1cc(NC(=O)CCC(=O)N(c2cccc(F)c2)C(C(=O)NC2CCCC2)c2ccncc2)no1 (stereo not given),-2.57,–
O=C(c1cccs1)N1C[C@H](n2cc(C3CC3)nn2)[C@@H](O)C[C@@H]1c1ccccc1,-26.4,–
COc1cccc(C2CC(c3ccccc3)=NN2S(=O)(=O)c2ccccc2)c1OC (stereo not given),–,25.9 µM (active)
Cc1ccc(NC(=O)NNC(=O)c2sccc2-n2cccc2)cc1,-19.7,–
CCOc1ccccc1-c1cc(C(=O)N2CCOCC2)c2ccccc2n1,3.51,–
COc1cccc(-n2cc(C(=O)O)c3ccccc3c2=O)c1,-8.51,–
CSc1nc2ccc(NC(=O)c3c(F)cccc3F)cc2s1,-1.17,–
CCOC(=O)C(C)n1cnc2c(nnn2-c2ccc(F)cc2)c1=O (stereo not given),-10.3,–
CN(C)c1ccc(-c2nnc(-c3cccnc3)o2)cc1,-15.1,–
Cc1cccc(N2C(=O)c3cccnc3C2=O)c1,-2.8,–
Cc1nn(Cc2ccc(F)cc2)c(C)c1NC(=O)c1cccnc1Cl,0.0616,–
Cc1nnc(SCc2cccc(Cl)c2)n(N)c1=O,2.72,–
Cc1nn(-c2ccccc2)c(C)c1/C=C/C(=O)OC(C)C(N)=O (stereo not given),-4.84,–
Cc1ccc(S(=O)(=O)NCCC(=O)Nc2cccc(S(N)(=O)=O)c2)cc1C,-7.74,–
O=C(N/N=C/c1ccc(Br)o1)c1cncc(Br)c1,14.6,–
COCC1CCN(C(=O)c2ccc3oc(Cc4ccccc4)nc3c2)C1 (stereo not given),5.22,–
O=S(=O)(NCCc1csc(-c2ccccc2)n1)c1cccnc1,-6.09,–
FC(F)(F)Oc1ccc(-c2cn3cccnc3n2)cc1,-19,–
COCCn1c(N)c(N(Cc2ccccc2)C(=O)C2CCCCC2)c(=O)[nH]c1=O,-18.9,–
COCCN(C(=O)CCC(=O)Nc1nccs1)C(C(=O)NCCC(C)C)c1ccc(F)cc1 (stereo not given),-22.3,–
CC(C)C1CC2=C(C(=O)OC(C)(C)O2)C(c2ccc(F)cc2)O1 (stereo not given),-0.527,–
O=C(Oc1ccc(Br)cc1)c1cccnc1,-13.7,–
CCOc1ccc(NC(=O)CSc2nncn2C)cc1,-14.2,–
COC(=O)Cn1c2ccc(C)cc2c2nc(C)sc21,-12.8,–
CC(=O)Nc1ccc(S(=O)(=O)Oc2ccc(Br)cc2C(=S)N2CCOCC2)cc1,-11.6,–

Compound,"activity change, negative = growth inhibition [%]",Potency
CCOC(=O)N1CCN(C(=O)c2cnc3n(c2=O)CCS3)CC1,-12.4,–
Cc1cccc(-n2cc(CN3CCN(C(=O)c4ncn[nH]4)CC3)c(-c3cccc(F)c3)n2)c1,-1.1,–
CCN(CCO)C(=S)Nc1cc(C(=O)OC)ccc1C(=O)OC,-16.3,–
O=C(CCCCCN1C(=O)c2cccc3cccc(c23)C1=O)NCc1ccco1,-20.4,–
C/C=C/NNC(=O)Cc1ccc(OC)cc1,–,5.62 µM (active)
Fc1cccc(Cl)c1CSc1ccc(-c2ccco2)nn1,-19.1,–
O=C(O)[C@@H]1CCCN1c1ncnc2sc3c(c12)CCC3,-3.66,–
COc1ccc(-c2cc3ccc(OCc4nn[nH]n4)cc3oc2=O)cc1,6.88,–
COc1ccc(C(CC(=O)c2ccccc2)S(=O)(=O)c2ccccc2)cc1 (stereo not given),–,18.4 µM (active)
COc1cc(CN2CCCN(C)CC2)c([N+](=O)[O-])cc1OC,-12.1,–
Cc1cccc2c(=O)n3c(nc12)CCCCC3,-12.9,–
CC(=O)NCCC(=O)Nc1nc(-c2ccc3c(c2)OCCO3)cs1,-6.56,–
O=C(/C=C/c1ccco1)NC(=S)Nc1ccccc1Br,-12.9,–
CC(C)C[C@H]1CNC(=S)N1C[C@H]1CCCN1C[C@H](Cc1ccc(O)cc1)N1C[C@H](Cc2ccc(O)cc2)N(CC2CCCCC2)C1=S,–,25.9 µM (active)
CN(C)c1ccc(/C=N/NC(=O)C(O)c2ccc(Br)cc2)cc1 (stereo not given),-22.4,–
COc1cccc(-n2c(=S)[nH]c3c(oc4ccccc43)c2=O)c1,–,inactive
COc1cccc(C(=O)NCC(=O)OCc2cc(=O)n3ccsc3n2)c1,-1.07,–
NC(=O)c1ccc(NC(=O)COC(=O)c2c3c(nc4ccccc24)/C(=C\c2ccc4c(c2)OCO4)CCC3)cc1,–,8.2 µM (active)
O=C(O)C(F)(F)C(NCc1ccccc1)c1ccccc1 (stereo not given),-5.89,–
COc1ccc(OCC(=O)Nc2ccc(NC(=O)c3ccco3)c(C)c2)cc1,0.455,–
COc1ccc(C2(C#N)CCC(C(=O)O)CC2)cc1OC1CCCC1 (stereo not given),-28.1,–
O=C1CCC/C=C/C[C@@H](CC(=O)N(CCO)Cc2ccccc2)C(=O)NC[C@H](c2ccccc2)O1,-25.4,–
O=C(COC(=O)c1cc[n+]([O-])cc1)Nc1ccc(Cl)c(C(F)(F)F)c1,-20.8,–
COc1cccc(NC(=O)C2CCCN2C(=O)OCc2ccccc2)c1 (stereo not given),-24.9,–
COc1cc(OC)cc(C(=O)Nc2cc3nn(-c4ccccc4)nc3cc2Cl)c1,–,16.4 µM (active)
CCn1c(SCc2ccccc2)nc2c(c1=O)SCC2,-23.3,–
Cc1ccc(NS(=O)(=O)c2cn(C)c(=O)n(C)c2=O)c(C)c1,-1.43,–

Compound,"activity change, negative = growth inhibition [%]",Potency
O=S(=O)(NCc1ccccc1)c1ccc(S(=O)(=O)N2CCCC2)cc1,-20.5,–
CCC(=O)NC(Nc1cc(C)ccn1)(C(F)(F)F)C(F)(F)F,-7.28,–
O=C(Nc1ccccc1)N1CCC(C(=O)N2CCN(Cc3ccccc3)CC2)CC1,-18.5,–
COc1ccc(NC(=O)CN(C)C(=O)c2n[nH]c3ccccc23)cc1,-22.5,–
Fc1ccc(COc2ccc(-c3nnco3)cc2)cc1,-10.2,–
O=C(NCc1ccco1)C1CCCN1S(=O)(=O)c1ccccc1C(F)(F)F (stereo not given),-18.2,–
Cc1ccc(N2C(=O)C3C(c4ccccc4)(C2=O)C3(c2ccccc2)c2ccccc2)cc1 (stereo not given),–,13 µM (active)
CC(=O)c1ccc(NC(=O)c2cc(-c3cccs3)on2)cc1,-22.4,–
COc1ccc(C(=O)OCC(=O)Nc2ccc3[nH]c(=O)[nH]c3c2)c(OC)c1OC,-5.45,–
CCC1CCCCN1CCCNC(=O)Cn1nc(-c2ccccc2)ccc1=O (stereo not given),–,0.0103 µM (active)
CN(C)N1C(N)=C(C#N)C(c2ccc(Br)cc2)C2=C1CCCC2=O (stereo not given),7.64,–
CCOC(=O)N1CCN(C(=O)CSc2nc(C)nc3c2c(=O)n(C)c(=O)n3C)CC1,-1.53,–
COc1ccc(C2=NC3(CCCCC3)N(CC(=O)Nc3ccc(C(C)C)cc3)C2=O)cc1,–,20.6 µM (active)
CCOc1ccc(C(C)C)cc1S(=O)(=O)n1nc(C)cc1C,–,13 µM (active)
CCc1nc2sc3c(Cl)ncnc3c2c2c1CCCC2,16.2,–
CCCN(C(=O)COC(=O)CNS(=O)(=O)c1ccc(NC(C)=O)cc1)C1CCS(=O)(=O)C1 (stereo not given),24.2,–
CCOc1ccc(NC(=O)c2cccc3c2C(=O)N(CC2CCCO2)C3)cc1 (stereo not given),-27.1,–
Cc1c(Cl)cccc1NC(=O)CCS(=O)(=O)c1ccc2c(c1)oc(=O)n2C,-28.5,–
O=C1Oc2ccccc2C(=O)/C1=C/c1ccccc1O,–,8.2 µM (active)
Cc1ccc(-c2noc(CNC(=O)c3ccoc3C)n2)cc1,-9.26,–
COCCn1c(=O)c(C)nc2cnc(N(C)C)nc21,-27.8,–
COc1ccccc1CNC(=O)CCn1c(=O)c2ccccc2n(CC(=O)Nc2cccc(Cl)c2)c1=O,–,18.4 µM (active)
CS(=O)(=O)N(CC(=O)N1CCN(c2ccc(F)cc2)CC1)C1CCCCC1,-11.2,–
O=C(COc1ccccc1F)Nc1nc(-c2ccccn2)cs1,–,4.61 µM (active)
